Screen size: about 310,000 compounds; about 14,000 (4.5%) showed an effect of 50% or more. Effects have a minus sign here. For the sample, strong results were picked, then their nearest neighbours and some compounds at random.
biological target: human ether-à-go-go-related gene (hERG) potassium channel (human, UniProt Q12809); test: primary screen, population patch clamp on CHO cells stably expressing hERG; higher = less effect of the substance
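Note: peak tail current of the secondary pulse compared with the same well before compound.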

human ether-à-go-go-related gene (hERG) potassium channel, sequence (Q12809 whole entry, looked up): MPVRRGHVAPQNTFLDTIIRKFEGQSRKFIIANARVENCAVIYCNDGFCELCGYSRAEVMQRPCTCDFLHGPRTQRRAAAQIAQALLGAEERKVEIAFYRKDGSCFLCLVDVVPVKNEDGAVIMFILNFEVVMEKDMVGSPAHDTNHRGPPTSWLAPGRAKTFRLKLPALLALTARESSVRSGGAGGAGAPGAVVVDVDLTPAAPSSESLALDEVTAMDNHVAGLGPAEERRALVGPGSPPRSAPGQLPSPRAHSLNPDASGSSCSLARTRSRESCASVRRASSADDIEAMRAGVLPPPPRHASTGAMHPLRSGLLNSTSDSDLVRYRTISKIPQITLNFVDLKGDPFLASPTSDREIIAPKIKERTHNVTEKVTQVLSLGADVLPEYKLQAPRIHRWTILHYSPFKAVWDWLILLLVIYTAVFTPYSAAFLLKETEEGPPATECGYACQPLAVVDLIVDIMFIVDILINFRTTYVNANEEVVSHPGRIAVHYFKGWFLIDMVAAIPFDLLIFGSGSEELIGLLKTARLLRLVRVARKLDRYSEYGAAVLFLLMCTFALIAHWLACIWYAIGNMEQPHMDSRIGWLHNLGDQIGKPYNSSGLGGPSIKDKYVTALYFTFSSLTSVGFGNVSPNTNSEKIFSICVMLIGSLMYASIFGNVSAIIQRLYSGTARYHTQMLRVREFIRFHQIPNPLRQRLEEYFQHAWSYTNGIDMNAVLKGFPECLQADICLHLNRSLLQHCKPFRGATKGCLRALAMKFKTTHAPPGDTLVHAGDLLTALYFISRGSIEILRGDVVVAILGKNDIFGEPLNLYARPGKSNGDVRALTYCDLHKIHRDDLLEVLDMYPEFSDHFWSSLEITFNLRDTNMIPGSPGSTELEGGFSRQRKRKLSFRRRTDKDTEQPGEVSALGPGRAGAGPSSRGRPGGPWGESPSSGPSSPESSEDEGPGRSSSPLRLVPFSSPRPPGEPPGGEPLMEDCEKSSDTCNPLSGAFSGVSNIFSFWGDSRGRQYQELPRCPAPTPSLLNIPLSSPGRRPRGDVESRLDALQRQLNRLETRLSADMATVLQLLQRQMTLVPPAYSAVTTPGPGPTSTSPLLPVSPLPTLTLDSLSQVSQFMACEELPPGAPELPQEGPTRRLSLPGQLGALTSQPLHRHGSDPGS

| SMILES | hERG current change (%, negative = inhibition) at 10uM |
| --- | --- |
| Cc1ccccc1-c1ccc(/C=C2/SC(N3CCOCC3)=NC2=O)o1 | -15.9% |
| COc1ccc(/C=C/c2nc(-c3ccccc3O)n[nH]2)cc1OC | 12.1% |
| CC1CCN(C2CC(=O)N(c3ccc(Br)cc3Br)C2=O)CC1 (stereo not drawn) | 2.17% |
| CCc1ccc(NC(=O)CCn2c(=O)oc3ccccc32)cc1 | -10.1% |
| Cc1ccc(S(=O)(=O)N2C(=O)CCC2C(=O)Nc2ccc3c(c2)OCCO3)cc1 (stereo not drawn) | 10.6% |
| COc1cccc(NC(=O)C23CCC(C)(C(=O)O2)C3(C)C)c1 (stereo not drawn) | -5.46% |
| CC(C)N(C1=CC(=O)OC12CCCCC2)C(C)C | -0.582% |
| COc1cccc(CNC(=O)C2CCN(S(=O)(=O)c3ccc(C)cc3)CC2)c1 | -50.4% |
| COc1ccc(Cl)cc1C(=O)NCC(c1ccco1)N1CCCC1 (stereo not drawn) | -44.5% |
| CC1c2cccn2CCN1S(=O)(=O)c1ccccc1 (stereo not drawn) | 5.9% |
| CCc1ccc(Nc2n[n+](-c3ccccc3)c(-c3ccc(SC)cc3)s2)cc1.[Cl-] | -2.72% |
| COc1ccc(N2CCN(C(=O)c3ccc(C)c(NC(=O)c4ccco4)c3)CC2)cc1 | -74.8% |
| O=c1cc(CN2CCN(S(=O)(=O)c3ccccc3[N+](=O)[O-])CC2)nc2sccn12 | -53.7% |
| CC(OC(=O)COc1ccccc1Cc1ccccc1)C(=O)N(C)c1ccccc1 (stereo not drawn) | -0.572% |
| CCCc1cc(C(=O)NC(C)C2CCCO2)cs1 (stereo not drawn) | 7.72% |
| O=C(Cc1ccc([N+](=O)[O-])cc1)N1CCCc2ccccc21 | -41.1% |
| Cc1ccc(C(=O)N(CCCN(C)C)c2nc3ccc(Cl)cc3s2)cc1C.Cl | -56.4% |
| COCCCN1CCN(C2Cc3ccccc3Sc3ccc(Cl)cc32)CC1.O=C(O)/C=C\C(=O)O (stereo not drawn) | -73.5% |
| O=C(COC(=O)CNC(=O)c1sc2ccccc2c1Cl)Nc1c(Cl)cc(Cl)cc1Cl | 15.6% |
| Cc1ccc(C(=O)CCC(=O)NCc2ccc(Cl)cc2)cc1 | -8.52% |
| COc1ccc2oc(=O)c(C(=O)N3CCN(C(=O)c4ccco4)CC3)cc2c1 | -12.9% |
| Cl.Fc1ccccc1COc1ccc(Br)cc1CNCC1CCCO1 (stereo not drawn) | -68.3% |
| CC(Oc1ccc(F)cc1)C(=O)NN (stereo not drawn) | 18.6% |

| SMILES | hERG current change (%, negative = inhibition) at 10uM |
| --- | --- |
| Cc1nn(-c2ccccc2)c(Oc2ccccc2)c1C=O | -6.92% |
| O=C(CNC(=O)c1ccc2c(c1)OCCO2)N/N=C/c1ccc(Cl)cc1 | 14.1% |
| Nn1c(SCC(=O)Nc2ccccc2F)nnc1-c1cccs1 | -65.7% |
| CCOc1ccccc1NS(=O)(=O)c1cc2c3c(c1)C(C)C(=O)N3CCC2 (stereo not drawn) | 5.26% |
| CC1=C(C(=O)OCCc2ccccc2)C(c2ccsc2)NC(=O)N1C (stereo not drawn) | -10.9% |
| CCN(CC(=O)Nc1cc(Cl)ccc1C)C(=O)CN1C(=O)NC2(CCCC2)C1=O | 8.3% |
| COc1ccc(-c2cc(-c3ccccc3)no2)cc1 | 9.77% |
| COc1cccc(NC(=O)CN(C)C(=O)c2ccc(NC3CC3)c([N+](=O)[O-])c2)c1 | -73.4% |
| O=C(Nc1cccc2cccnc12)c1ccc(Br)cc1Br | 21.6% |
| CCOc1ccc(NC(=O)CSc2ccc(-c3cccnc3)nn2)cc1 | -5.55% |
| CC(C)(C)NCC(O)COCc1ccc(Cl)cc1.Cl (stereo not drawn) | -24.6% |
| CCn1cc(CN2CCC(C(=O)Nc3ccc(Oc4cccnc4)cc3)CC2)c(C)n1 | -18.4% |
| COc1ccc(C)cc1Nc1n[n+](-c2ccccc2)c(-c2c(Cl)cccc2Cl)s1.[Cl-] | -55.9% |
| O=C(CSc1ncc(C(=O)O)n1-c1ccc(F)cc1)NCc1ccc2c(c1)OCO2 | 35.8% |
| CCOC(=O)c1cc(-c2ccccc2)sc1NC(=O)COC(=O)c1cccc(S(N)(=O)=O)c1 | 10.2% |
| CC1CCC(C(C)C)C(OC(=O)CSc2n[nH]c(=O)[nH]c2=O)C1 (stereo not drawn) | -19.9% |
| Cc1nc2c3cc(Cl)ccc3n(CCN3CCOCC3)c2s1 | -52.2% |
| Cc1ccccc1C(=O)N1CCC(C(=O)Nc2ccccn2)CC1 | 11.9% |
| COc1ccc(S(=O)(=O)N(CCC#N)Cc2ccco2)cc1OC | 17.8% |
| CN1CCc2c(n(CC(O)CN3CCN(CCO)CC3)c3ccccc23)C1=O.Cl (stereo not drawn) | 2.24% |
| CC(C)n1c(N2CCN(C(=O)Nc3ccc(Cl)cc3)CC2)nc2ccccc21 | -36.3% |
| COc1cccc(CNC(=O)C2CCCN(c3cnccn3)C2)c1 (stereo not drawn) | -14.4% |

From paper PMC4336329 (PLoS ONE, 2015)
